According to PubChem BioAssay AID1273 (Columbia University Molecular Screening Center, 2008):
The whole screen tested about 130,000 compounds, of which about 1,200 (0.92%) were called active. The sample holds actives, similar compounds and a random draw of the others, so the mix is not that of the screen.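 The calls were made as follows: active = inhibition above the mean plus 3 SD, with well images judged a real hit on visual review (cut at about 60% in these data, passing the limit was not always enough); inconclusive = inhibition over the cutoff but images rejected on review; inactive = inhibition not above the cutoff.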

Test: insulin gene promoter suppression in islet cells – imaging, TRM-6 cells (human fetal islet line), eGFP reporter, cell count, primary screen (AID 1273;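 as to normalized cell count: cells exposed to compound for 48 h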)
Details: at 2 µM, reporter expression induced with tamoxifen; inhibition: stronger effect = higher value; normalized cell count: measured here: cell count, toxicity
For `COC(=O)C1=C(C)N(c2ccc(Br)cc2)C(=O)/C1=C\c1ccco1`, the inhibition was 25.6% (inactive) and the normalized cell count was 98.3%. With `CCOC(=O)c1c(C)[nH]c(C2=NNC(=NC(C)COC)SC2)c1C` (stereo not drawn) the inhibition was 31.2% (inactive) and the normalized cell count was 87.8%. In the case of `O=C(COC(=O)c1ccc(O)cc1)Nc1nccs1`, the inhibition was 16.7% (inactive) and the normalized cell count was 74.1%. With `CN(C)/C=C(/C(=O)c1ccccc1Cl)S(C)(=O)=O` the inhibition was 75% (active) and the normalized cell count was 84.2%. With `Cc1ccccc1NC(=O)Cn1c(=O)n(CC2CCCO2)c(=O)c2ccccc21` (stereo not drawn) the inhibition was 13.3% (inactive) and the normalized cell count was 106%. With `CC1CCN(CCC(=O)Nc2ccccc2)CC1` the inhibition was 78.6% (active) and the normalized cell count was 39.9%. In the case of `COc1ccc(OC)c(NC(=O)CCN2CCC(C)CC2)c1`, the inhibition was 34.2% (inactive) and the normalized cell count was 86.9%. For `Cc1ccsc1CNn1cnnc1SCc1ccccc1F`, the inhibition was 86.5% (active) and the normalized cell count was 28.9%. In the case of `CCOC(=O)C1(Cc2ccc(Cl)cc2)CCN(C(=O)C2=NNC(=O)CC2)CC1`, the inhibition was -46.1% (inactive) and the normalized cell count was 93.7%. In the case of `CCC(=O)N1CCC(C(N)=O)(N2CCCCC2)CC1`, the inhibition was 33.3% (inactive) and the normalized cell count was 108%. For `O=C(c1ccccc1)N1CCN(c2ccc([N+](=O)[O-])c(NCc3ccco3)c2)CC1`, the inhibition was -9.68% (inactive) and the normalized cell count was 122%. With `Cc1cccc(N2C(=O)c3cccnc3C2=O)c1` the inhibition was 11.4% (inactive) and the normalized cell count was 66.7%. In the case of `O=C(CN1CCSCC1)N/N=C/c1ccc(Cl)cc1`, the inhibition was 35.3% (inactive) and the normalized cell count was 92.4%. In the case of `CCc1ccc(NC(=O)c2ccc(Cn3cc([N+](=O)[O-])cn3)cc2)cc1`, the inhibition was 6.25% (inactive) and the normalized cell count was 63.8%. With `Cc1nn(-c2ccccc2)c(C)c1/C=C/C(=O)OC(C)C(N)=O` (stereo not drawn) the inhibition was 68.8% (active) and the normalized cell count was 181%. For `Cc1ccc(OCCCn2c(=O)oc3ccccc32)cc1`, the inhibition was -26.7% (inactive) and the normalized cell count was 84.1%. With `CCCCc1nnc(NC(=O)CSc2nc(N)cc(=O)[nH]2)s1` the inhibition was 12.5% (inactive) and the normalized cell count was 93.7%. In the case of `O=C(O)Cc1ccc(NCc2ccccc2Cl)cc1`, the inhibition was 0% (inactive) and the normalized cell count was 111%. In the case of `CCOC(=O)c1ccccc1NC(=O)CSc1nc2ccccc2c(=O)[nH]1`, the inhibition was -83.3% (inactive) and the normalized cell count was 180%. In the case of `O=C(CSc1ccsc1[N+](=O)[O-])N1CCCCC1`, the inhibition was -33.3% (inactive) and the normalized cell count was 80.7%. For `C/C(=N\NC(=O)C(N)=O)c1ccc2c(c1)OCCO2`, the inhibition was -41.2% (inactive) and the normalized cell count was 156%. In the case of `O=C(Nc1ccc(-c2ccc3nncn3n2)cc1)C1CCCCC1`, the inhibition was -25% (inactive) and the normalized cell count was 193%. For `COC(=O)c1nc(NC(=O)c2ccc(F)cc2)n[nH]1`, the inhibition was 28.6% (inactive) and the normalized cell count was 129%. With `Cc1ccc(-n2cc(CN(C)Cc3nccn3C)c(-c3cccc(C)c3)n2)cc1` the inhibition was 41.7% (inactive) and the normalized cell count was 124%.
